Source: PubChem BioAssay (Buhrlage Lab, Dana-Farber Cancer Institute and Novartis Institutes for BioMedical Research (Cambridge, Mass))
USP8 block: human USP8 deubiquitinase inhibition. P40818. purified USP8, Ub-rhodamine cleavage fluorescence, 30 min. inhibition, % at 20 µM. actives 4.2% (n = 47,000). AID 1645853
USP17 block: human USP17-like deubiquitinase inhibition; A8MUK1; purified USP17, Ub-rhodamine cleavage fluorescence, 3 h; inhibition, % at 50 µM; actives 6.5% (n = 47,000)
USP30 inh: inhibitors of human USP30 deubiquitinase | purified USP30, Ub-rhodamine cleavage fluorescence | actives 5.3% (n = 47,000) | inhibition, % at 25 µM
Target sequence (Q70CQ3 whole entry, looked up): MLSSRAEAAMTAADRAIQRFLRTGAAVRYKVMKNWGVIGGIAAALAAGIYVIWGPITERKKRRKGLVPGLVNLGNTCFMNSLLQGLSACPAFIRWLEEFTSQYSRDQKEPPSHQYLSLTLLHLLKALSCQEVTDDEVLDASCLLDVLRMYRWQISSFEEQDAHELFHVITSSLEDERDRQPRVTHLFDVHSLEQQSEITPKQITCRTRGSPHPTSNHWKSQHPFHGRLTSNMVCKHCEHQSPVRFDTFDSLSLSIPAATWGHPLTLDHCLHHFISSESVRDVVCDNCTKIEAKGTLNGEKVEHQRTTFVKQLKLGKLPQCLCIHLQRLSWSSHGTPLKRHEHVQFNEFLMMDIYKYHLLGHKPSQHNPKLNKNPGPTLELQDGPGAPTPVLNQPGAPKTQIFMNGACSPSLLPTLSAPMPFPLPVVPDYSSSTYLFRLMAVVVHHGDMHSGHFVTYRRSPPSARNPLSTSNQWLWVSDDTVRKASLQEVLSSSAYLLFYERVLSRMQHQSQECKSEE
Hits are given with their value; i = inactive; nt = not tested or not shown. Hits are enriched below; roughly 12% of the tested compounds scored in any of these assays. No stated cut-off is given here; in the data, active means inhibition above about 30%; inactive means the rest.

SMILES	USP8 block	USP17 block	USP30 inh
Cc1cc(Nc2ccc(Cl)cc2)n2nc(-c3ccco3)nc2n1	i	36	i
CSc1ccc(CNC(=O)Cn2c(=O)[nH]c3c(-c4ccccc4)c[nH]c3c2=O)cc1	73.1	i	i
CCN1CCN(c2ncc3c(=O)n(Cc4cccnc4)ccc3n2)CC1	i	i	i
Cc1cc(C)cc(C(=O)OCC(=O)Nc2ccc3c(c2)OCCO3)c1	i	i	i
Cc1ccc(C(=O)NCCc2nnc3ccc(SCC(=O)N4CCCc5ccccc54)nn23)cc1	i	i	i
O=S1(=O)CCN(CC2CCCO2)c2c(Oc3ccccc3)nc(F)c(Cl)c21 (stereo unspecified)	91.7	60.2	i
O=C(O)CC(NC(=O)c1cnn(Cc2ccccc2)c1)c1ccccc1 (stereo unspecified)	i	i	i
CCOC(=O)N1CCC(NC(=O)c2cnn3c(-c4ccccc4)ccnc23)CC1	i	32.0	39.6
COc1ccc(Nc2ncc(C(=O)Nc3ccc(Oc4ccccc4)cc3)c3ccccc23)cc1	i	i	68
Cn1c2ccccc2c(=O)c2c(=O)n(-c3ccccc3)c(-c3ccc(F)cc3)nc21	i	42.6	i
Cc1c(C)n(-c2ccccc2)c2ncn(CC(=O)NCc3ccc(N(C)C)cc3)c(=O)c12	i	i	i
O=C(Cc1cccs1)Nc1nnc(SCc2ccc([N+](=O)[O-])cc2)s1	i	i	i
CC12CCC(=O)N1c1ccccc1C(=O)N2c1ccc(F)cc1 (stereo unspecified)	i	i	32
COc1ccc(NC(=O)CSc2ncc(-c3ccc(F)cc3)[nH]2)c(OC)c1	i	i	i
CC(=O)c1cc2c(=O)c3c(C(=O)O)c(O)c(O)cc3oc2c(C(C)=O)c1-c1coc2cc(O)c(O)c(C(=O)O)c2c1=O	i	46	i
c1cncc(-c2nccc(-n3cccc3)n2)c1	i	i	i
O=C(OCC(=O)c1ccc[nH]1)c1ccc2ncsc2c1	i	i	i
CCN(CC)S(=O)(=O)c1ccc(/C(=C\Nc2ccc(Cl)cc2)c2ncc(C(F)(F)F)cc2Cl)s1	35.9	i	i
CCc1ccccc1NC(=O)Cn1c(=O)n(CC(=O)NCc2ccccc2Cl)c(=O)c2sccc21	38.2	i	i
O=C(NCc1ccc2c(c1)OCO2)c1ccc(-c2ccc(N3CCCC3)nn2)cc1	i	i	i
Cc1ccc(NC(=O)CSc2ccc(N3CCC(C(=O)NC(C)C)CC3)nn2)cc1	i	i	nt
CC(C)(O)[C@H]1CC[C@](C)([C@@H]2CC3(CCN(C(=O)c4cccc5c4OCCO5)CC3)CO2)O1	i	i	i
COCCNC(=O)CN(Cc1ccc(OC)cc1)C(=O)CCC(=O)Nc1ccccn1	i	i	i
Cc1ccc(Nc2nc(N3CCN(CCO)CC3)nc3nccnc23)cc1Cl	i	i	i
COCCn1ccc2nc(C)c(C(=O)Nc3ccc4c(c3)OCCO4)cc2c1=O	i	51.0	36.3
SMILES	USP8 block	USP17 block	USP30 inh
Cc1nc(-c2cccc(N3CC(C(=O)NCCc4ccccc4)CC3=O)c2)no1 (stereo unspecified)	i	i	i
C[C@@H](NC(=O)C1(c2ccccc2)CCN(C(=O)[C@@H]2Cc3ccccc3CN2C(=O)OC(C)(C)C)CC1)C(=O)O	i	i	i
COc1ccc(C2CC(=O)Nc3ccc4ccccc4c32)cc1OC (stereo unspecified)	i	i	i
CCCCc1nc2sc3c(SCC(=O)Nc4ccc(C)cc4)ncnc3c2c2c1CCC2	i	i	i
Clc1cccc(N2CCN(c3ncnc4nc[nH]c34)CC2)c1	i	56	i
CCCCN1Cc2sc(NC(=O)Nc3ccccc3C)nc2C1=O	i	i	i
COc1cccc(NC(=O)c2nc3c(s2)CCN(C(=O)c2cccnc2)CC3)c1	i	i	i
CCOC(=O)C1=C(CN2CCC3(CC2)OCCO3)NC(=O)NC1c1cccc(OC)c1OC (stereo unspecified)	i	i	i
CN(C)c1cccc(C(=O)NCC2(c3ccccc3)CCCC2)c1	i	i	i
O=C(CC(c1cccc(F)c1)n1cccc1)NCc1ccc(Cl)cc1 (stereo unspecified)	i	i	38
OC(CN1CCN(c2ccccc2F)CC1)c1ccc2c(c1)CCN2 (stereo unspecified)	i	i	i
CC(C)CCNC(=O)c1ccc(C(C)(C)C)cc1	i	i	i
CC(=O)Nc1ccc(C(=O)N2C[C@H]3C[C@H](COc4cccnc4)[C@@H](C2C)N3C)cc1 (stereo partly specified)	i	i	i
COc1cc(NC(=O)COC(=O)c2cccc(S(=O)(=O)N3CCc4ccccc43)c2)cc(OC)c1	i	i	i
CCOC(=O)c1cnn(-c2ccc(C(=O)NCC3CCCO3)cc2)c1N (stereo unspecified)	i	i	i
N#Cc1ccc(COC(=O)C2(c3ccc(Cl)cc3)CCCC2)cc1	i	i	i
Cc1ccc(C(=O)OCC(=O)Nc2sccc2C(N)=O)cc1C	i	i	i
